# Source: PubChem BioAssay
# “And” between values parts separate entries of the source, which are not always exact repeats. Equal values may be shown once. Records with an inconclusive call do not appear. A structure can be active in one record and inactive in another. The source made the active and inactive calls.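 Rule for the calls, unless noted: active = at least 20% inhibition of 6-phosphogluconate dehydrogenase activity; inactive = the rest.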
# Columns and labels:
# [1] = molecular target: 6-phosphogluconate dehydrogenase, decarboxylating (Homo sapiens) (UniProt P52209); assay: 6PGD enzyme inhibitors, primary screen, biochemical, human, recombinant enzyme, NADPH absorbance (AID 1159550); details: recombinant 6PGD, NADPH absorbance 341 nm; at 10 µM; stronger effect = higher value
# [2] = molecular target: Mitogen-activated protein kinase 7 (Homo sapiens) (UniProt Q13164); assay: ERK5 transactivation activators in reporter cells, primary screen, cell-based, HTS (AID 1508626;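 active = luciferase signal above three times the same-plate solvent-only control wells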;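 note: luciferase driven by Gal4-ERK5 fusion binding five Gal4 sites before minimal TATA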); details: HeLa Gal4-ERK5 transactivation, 18 h, at 5 µM, stronger effect = higher value
# [3] = growth inhibition of DIPG glioma cells, dose response, cell-based, SU-DIPG-XIII, MIPE4.0, CellTiter-Glo, qHTS (AID 1347061; cut-off not given, nearly all actives have AC50 up to about 37 µM;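 note: cells exposed to compound for 48 hours before readout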); details: SU-DIPG-XIII viability, CellTiter-Glo ATP luminescence
# [4] = growth inhibition of DIPG glioma cells, dose response, cell-based, JHH-DIPG-1, MIPE4.0, CellTiter-Glo, qHTS (AID 1347062; cut-off not given, nearly all actives have AC50 up to about 27 µM;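 for AC50: cells exposed to compound for two days before readout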); details: JHH-DIPG-1 viability, CellTiter-Glo ATP luminescence
# [5] = liver-stage malaria parasite growth inhibition, primary screen, cell-based, HepG2, luciferase luminescence, HepG2 viability (AID 624349; in the data active = parasite load remaining mostly below about 12%, no sharp cut-off; inactive = mostly above about 10%;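 note: 100% = mean of DMSO negative control wells on the same plate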); details: P. berghei liver stage in HepG2, luciferase luminescence, concentration not given here; parasite load remaining: stronger effect = lower value; viability: measured here: HepG2 viability without parasites
# [6] = sensitizers of A549 cells to miR-34 induction, primary screen, imaging, A549 dox-inducible miR-34, nuclei and caspase counts (AID 1347080;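 active = compounds whose cell count with miR-34 switched on is under 0.7 times the count with it off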); details: A549 miR-34 inducible, Hoechst nuclei count, 48 h
# [7] = viability rescue of complex I mutant cybrids, primary screen, cell-based, galactose medium, ATP luminescence (AID 1645843;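 active = z-score of at least 1.8 in each of two replicates, scored against plate mean and spread of sample wells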;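 note: positive z means more ATP and so rescue of galactose-driven cybrid death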); details: complex I mutant cybrid cells, 72 h, stronger effect = higher value
# [8] = hESC survival regulators, cell-based (AID 493140; call rule not given here;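 note: cells exposed to compounds for four days before counting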); details: human embryonic stem cell survival screen; stronger effect = higher value
# [9] = growth inhibition of DIPG glioma cells, dose response, cell-based, SU-DIPG-IV, MIPE4.0, CellTiter-Glo, qHTS (AID 1347063; cut-off not given, nearly all actives have AC50 up to about 30 µM;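 note: compound exposure lasted 48 hours before the viability readout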); details: SU-DIPG-IV viability, CellTiter-Glo ATP luminescence
# [10] = molecular target: NAD(+) hydrolase SARM1 (Homo sapiens) (UniProt Q6SZW1); assay: SARM1 TIR NADase inhibitors, cell lysate, NAD-Glo luminescence (AID 1508614;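 active = compound whose remaining NAD level is above about 45 nM, limit read from the data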;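 note: higher remaining NAD means stronger inhibition of SARM1 NADase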); details: SAM-TIR HEK293T lysate NADase, at 1 µM, stronger effect = higher value
# [11] = LFS_MB_P medulloblastoma growth inhibition, cell-based, chromothripsis tumors, cisplatin or BGB combos (AID 1671449; in the data active = inhibition above about 80%;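 note: cells exposed for 96 hours; 0% = vehicle DMSO and 100% = killing by high DMSO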); details: LFS_MB_P medulloblastoma cells
# [12] = HDN33 neuroblastoma growth inhibition, cell-based, chromothripsis tumors, cisplatin or BGB combos (AID 1671450; in the data active = inhibition above about 80%;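 note: cells exposed to compound for four days; 0% = vehicle DMSO and 100% = cell killing by high DMSO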); details: HDN33 neuroblastoma cells, stronger effect = higher value
# [13] = ICB984 medulloblastoma cell growth inhibition, synergistic combos for chromothripsis tumors, cisplatin or BGB combos (AID 1671451; call rule not given here;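 note: cells exposed for 96 hours before readout; 0% = vehicle DMSO and 100% = killing by high DMSO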); details: ICB984 medulloblastoma cells, drug combinations, stronger effect = higher value
# [14] = LFS_MB_1R medulloblastoma cell growth inhibition, synergistic combos for chromothripsis tumors, cisplatin or BGB combos (AID 1671452; in the data active = inhibition above about 80%;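 note: cells exposed for 96 hours before readout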); details: LFS_MB_1R medulloblastoma cells, stronger effect = higher value
# [15] = HTB85 osteosarcoma cell growth inhibition, synergistic combos for chromothripsis tumors, BGB or cisplatin IC20 combos (AID 1671453; in the data active = inhibition above about 80%;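 note: cells exposed for 96 hours before readout; 0% = vehicle DMSO and 100% = high DMSO killing control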); details: HTB85 osteosarcoma cells, drug combinations, stronger effect = higher value
# [16] = MDA-MB-436 breast carcinoma cell growth inhibition, synergistic combos for chromothripsis tumors, BGB or cisplatin combos (AID 1671458; call rule not given here;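 note: cells exposed for 96 hours; 0% = vehicle DMSO and 100% = killing by high DMSO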); details: MDA-MB-436 breast carcinoma growth inhibition, drug combinations, stronger effect = higher value
# [17] = growth inhibition of BT084 medulloblastoma cells, cell-based, ICGC_MB145, cisplatin and BGB IC40 combos (AID 1671461; in the data active = inhibition above about 80%;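 note: cells exposed to drugs for 96 hours; 0% = vehicle DMSO and 100% = high DMSO full killing control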); details: drug combinations, stronger effect = higher value
# [18] = growth inhibition of RCMB18 medulloblastoma cells, cell-based, cisplatin and BGB IC40 combos (AID 1671462; in the data active = inhibition above about 80%;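 note: cells exposed to compound for four days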); details: stronger effect = higher value
# [19] = growth inhibition of CRL1545 osteosarcoma cells, cell-based, cisplatin and BGB IC20 combos (AID 1671464; in the data active = inhibition above about 80%;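 note: cells exposed to compound for 96 hours before readout; 0% = vehicle DMSO and 100% = high DMSO killing control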); details: stronger effect = higher value
# [20] = stronger effect = lower value, cell number ratio, induced over uninduced
# [21] = measured here: relative caspase fold change +Dox/-Dox
# [22] = measured here: total cells with miR-34 induction, stronger effect = lower value
# [23] = measured here: total cells without miR-34 induction
# [24] = measured here: combination with BGB IC40, at 0.05 µM
# [25] = measured here: with BGB IC20 combination, at 0.5 µM
# [26] = measured here: with cisplatin IC20 combination, at 0.5 µM
# [27] = measured here: combination with cisplatin, at 0.5 µM
# 6-phosphogluconate dehydrogenase, decarboxylating (Homo sapiens), sequence (P52209 whole entry, looked up, the tested form may be a part): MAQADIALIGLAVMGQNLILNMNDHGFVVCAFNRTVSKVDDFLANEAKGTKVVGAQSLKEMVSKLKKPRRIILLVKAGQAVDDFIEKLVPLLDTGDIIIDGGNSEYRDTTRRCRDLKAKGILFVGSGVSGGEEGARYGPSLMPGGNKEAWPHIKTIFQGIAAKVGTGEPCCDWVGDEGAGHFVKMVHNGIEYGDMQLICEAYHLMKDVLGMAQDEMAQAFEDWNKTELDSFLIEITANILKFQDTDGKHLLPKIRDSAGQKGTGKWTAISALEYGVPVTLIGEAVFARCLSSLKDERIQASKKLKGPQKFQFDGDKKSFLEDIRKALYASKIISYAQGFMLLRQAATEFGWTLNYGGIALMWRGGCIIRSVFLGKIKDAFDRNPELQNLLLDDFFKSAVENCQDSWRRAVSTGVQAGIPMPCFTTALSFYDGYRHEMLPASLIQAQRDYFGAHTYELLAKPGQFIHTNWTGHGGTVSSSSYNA
# Mitogen-activated protein kinase 7 (Homo sapiens), sequence (Q13164 whole entry, looked up, the tested form may be a part): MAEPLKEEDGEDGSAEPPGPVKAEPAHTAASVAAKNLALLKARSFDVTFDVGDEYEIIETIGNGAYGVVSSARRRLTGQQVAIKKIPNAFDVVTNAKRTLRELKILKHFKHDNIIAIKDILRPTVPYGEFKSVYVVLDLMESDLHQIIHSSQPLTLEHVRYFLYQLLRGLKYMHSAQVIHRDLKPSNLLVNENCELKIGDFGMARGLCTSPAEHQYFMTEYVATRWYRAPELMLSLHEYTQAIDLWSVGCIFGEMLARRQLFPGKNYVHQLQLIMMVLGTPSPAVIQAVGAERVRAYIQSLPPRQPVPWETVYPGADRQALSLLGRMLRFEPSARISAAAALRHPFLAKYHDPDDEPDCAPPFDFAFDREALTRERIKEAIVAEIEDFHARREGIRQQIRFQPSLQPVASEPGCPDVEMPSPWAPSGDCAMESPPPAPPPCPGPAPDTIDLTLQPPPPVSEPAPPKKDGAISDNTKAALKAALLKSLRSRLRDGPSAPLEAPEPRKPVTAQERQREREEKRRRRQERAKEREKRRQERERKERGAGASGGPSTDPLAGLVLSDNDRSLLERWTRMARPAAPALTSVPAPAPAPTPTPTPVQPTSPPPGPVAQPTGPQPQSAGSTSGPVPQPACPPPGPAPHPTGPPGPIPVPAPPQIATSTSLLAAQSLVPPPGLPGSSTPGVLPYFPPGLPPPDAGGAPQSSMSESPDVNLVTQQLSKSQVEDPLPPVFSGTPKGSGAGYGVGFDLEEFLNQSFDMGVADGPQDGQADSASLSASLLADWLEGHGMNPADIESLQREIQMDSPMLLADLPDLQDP
# NAD(+) hydrolase SARM1 (Homo sapiens), sequence (Q6SZW1 whole entry, looked up): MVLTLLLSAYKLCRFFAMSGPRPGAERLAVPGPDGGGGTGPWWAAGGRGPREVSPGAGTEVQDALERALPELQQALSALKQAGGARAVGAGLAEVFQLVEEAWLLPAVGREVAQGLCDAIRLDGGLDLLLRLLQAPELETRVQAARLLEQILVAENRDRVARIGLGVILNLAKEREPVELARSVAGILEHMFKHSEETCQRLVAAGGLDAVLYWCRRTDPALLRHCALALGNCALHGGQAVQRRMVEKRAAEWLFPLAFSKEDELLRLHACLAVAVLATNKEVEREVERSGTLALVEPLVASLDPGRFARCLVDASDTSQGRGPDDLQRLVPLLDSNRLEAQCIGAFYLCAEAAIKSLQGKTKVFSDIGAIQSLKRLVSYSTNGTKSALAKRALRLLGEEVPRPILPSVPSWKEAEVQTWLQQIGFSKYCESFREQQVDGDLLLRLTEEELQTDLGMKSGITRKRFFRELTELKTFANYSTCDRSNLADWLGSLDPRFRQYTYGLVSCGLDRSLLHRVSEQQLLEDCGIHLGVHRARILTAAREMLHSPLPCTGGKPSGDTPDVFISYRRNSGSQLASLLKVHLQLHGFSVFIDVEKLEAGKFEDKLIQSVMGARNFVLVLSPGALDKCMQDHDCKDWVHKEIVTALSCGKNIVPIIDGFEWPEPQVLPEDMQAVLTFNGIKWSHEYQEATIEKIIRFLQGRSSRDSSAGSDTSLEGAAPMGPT
compound,measurement,setting,value
CC(=O)O[C@H]1C[C@@H](OC(C)=O)C(C)(C)C2CC(=O)[C@]3(C)C(CC[C@@]4(C)[C@H](c5ccoc5)OC(=O)[C@H]5O[C@]543)[C@]21C (stereo partly drawn),inhibition,[1],6.24% (inactive)
same,luciferase signal,[2],16 AU (inactive)
CCCCCC1C(=O)CCC1CC(=O)O (stereo not drawn),inhibition,[1],-5.33% (inactive)
same,luciferase signal,[2],56 AU (inactive)
Cn1c(=O)[nH]c(=O)c2[nH]cnc21,inhibition,[1],5.61% (inactive)
same,luciferase signal,[2],52 AU (inactive)
COc1ccc2c(c1)OCC(Cc1ccc(OC)c(O)c1)C2=O (stereo not drawn),inhibition,[1],13.3% (inactive)
same,luciferase signal,[2],52 AU (inactive)
COc1ccc(-c2oc3ccccc3c(=O)c2O)cc1OC,inhibition,[1],8.6% (inactive)
same,luciferase signal,[2],52 AU (inactive)
CCc1ccc2c(O)c3c(cc2c1C(=O)OC)C(=O)c1c(O)ccc(O)c1C3=O,inhibition,[1],-5.67% (inactive)
same,luciferase signal,[2],44 AU (inactive)
COc1cc(C(C)=O)cc(OC)c1O,inhibition,[1],-40.3% (inactive)
same,luciferase signal,[2],64 AU (inactive)
Nc1ccn([C@@H]2O[C@H](CO)[C@@H](O)[C@H]2O)c(=O)n1,inhibition,[1],-4.47% (inactive)
same,outcome,[3],inactive
same,outcome,[4],inactive
same,luciferase signal,[2],60 AU (inactive)
O=C(O)c1cc(=O)c2ccccc2[nH]1,parasite load remaining,[5],196% (inactive)
same,viability,[5],68.4%
same,inhibition,[1],9.19% (inactive)
same,fold change,[6]; [20],1.09 (inactive) and 0.962 (inactive)
same,fold change,[6]; [21],0.635 and 0.733
same,cell count,[6]; [22],10600 and 8100
same,cell count,[6]; [23],9680 and 8420
same,luciferase signal,[2],40 AU (inactive)
same,z-score,[7],0.335 (inactive) and 0.005 (inactive)
C=C1CC[C@@H]2[C@](C)(CO)[C@H](O)CC[C@@]2(C)[C@@H]1C/C=C1/C(=O)OC[C@H]1O,inhibition,[1],-4.69% (inactive)
same,luciferase signal,[2],176 AU (active)
COc1cccc(OC)c1OCCNCC1COc2ccccc2O1 (stereo not drawn),inhibition,[1],18.8% (inactive)
same,fold change,[6]; [20],0.967 (inactive) and 0.92 (inactive)
same,fold change,[6]; [21],1.13 and 0.877
same,cell count,[6]; [22],8030 and 7680
same,cell count,[6]; [23],8310 and 8340
same,z-score,[7],-0.59 (inactive) and -0.815 (inactive)
C=C(C)[C@@H]1CC[C@]2(C(=O)O)CC[C@]3(C)[C@H](CC[C@@H]4[C@@]5(C)CC[C@H](O)C(C)(C)[C@@H]5CC[C@]43C)[C@@H]12,survival,[8],9.75 (inactive)
same,parasite load remaining,[5],-8.09% (active) and 64% (inactive)
same,viability,[5],99.2% and 78.2%
same,inhibition,[1],0.445% (inactive)
same,outcome,[3],inactive
same,outcome,[4],inactive
same,outcome,[9],inactive
same,fold change,[6]; [20],0.792 (inactive) and 1.12 (inactive)
same,fold change,[6]; [21],1.41 and 0.964
same,cell count,[6]; [22],5780 and 2010
same,cell count,[6]; [23],7300 and 1790
same,luciferase signal,[2],64 AU (inactive)
COc1ccc(CCC(=O)c2c(O)cc(O[C@@H]3O[C@H](CO)[C@@H](O)[C@H](O)[C@H]3O[C@@H]3O[C@@H](C)[C@H](O)[C@@H](O)[C@H]3O)cc2O)cc1O,inhibition,[1],-14.9% (inactive)
same,AC50,[3],2350 nM (active)
same,outcome,[4],inactive
same,outcome,[9],inactive
same,luciferase signal,[2],36 AU (inactive)
COc1c(O)cc2c(c1O)[C@@H]1O[C@H](CO)[C@@H](O)[C@H](O)[C@H]1OC2=O,inhibition,[1],2.56% (inactive)
same,outcome,[3],inactive
same,outcome,[4],inactive
same,outcome,[9],inactive
same,luciferase signal,[2],48 AU (inactive)
CC(C)(S)[C@@H](N)C(=O)O,inhibition,[1],5.83% (inactive)
same,outcome,[3],inactive
same,outcome,[4],inactive
same,outcome,[9],inactive
same,remaining NAD,[10],10 nM (inactive)
same,luciferase signal,[2],48 AU (inactive)
COc1cc([C@@H]2c3cc4c(cc3[C@@H](O[C@@H]3O[C@@H]5CO[C@@H](c6cccs6)O[C@H]5[C@H](O)[C@H]3O)[C@H]3COC(=O)[C@H]23)OCO4)cc(OC)c1O,inhibition,[1],-2.92% (inactive)
same,AC50,[4],13200 nM (active)
same,AC50,[9],332 nM (active)
same,remaining NAD,[10],10 nM (inactive)
same,luciferase signal,[2],72 AU (inactive)
same,inhibition,"[11]; at 0.5 µM, stronger effect = higher value",-18.8% (inactive) and -25.9% (inactive)
same,inhibition,"[11]; measured here: combination with BGB IC20, at 0.005 µM",-25.8% and -10.9%
same,inhibition,"[11]; measured here: combination with BGB IC40, at 0.005 µM",-33.2% and -18.4%
same,inhibition,[11]; [24],-33.7% and -25%
same,inhibition,"[11]; measured here: combination with cisplatin, at 0.5 µM, stronger effect = higher value",-32.6% and -15.4%
same,inhibition,"[11]; measured here: combination with cisplatin, at 5 µM, stronger effect = higher value",28.9% and -5.22%
same,inhibition,"[12]; BGB combo, at 5 µM",78% and 92.3%
same,inhibition,[12]; at 0.5 µM,53.6% (inactive) and 64.1% (inactive)
same,inhibition,"[12]; cisplatin combo, at 5 µM",82.1% and 93.8%
same,inhibition,[12]; [25],46.9% and 59.7%
same,inhibition,[12]; [26],51% and 63.1%
same,inhibition,"[12]; single agent, at 5 µM",88% and 95.5%
same,inhibition,"[13]; BGB IC20 combo, at 0.005 µM",20.5% and 3.66%
same,inhibition,"[13]; BGB IC40 combo, at 0.005 µM",-28.7% and -5.88%
same,inhibition,"[13]; BGB IC40 combo, at 0.05 µM",-11.6% and -12.3%
same,inhibition,[13]; at 0.5 µM,-25.1% (inactive) and -14.4% (inactive)
same,inhibition,"[13]; cisplatin combo, at 0.05 µM",-14.7% and -16.3%
same,inhibition,"[13]; cisplatin combo, at 0.5 µM",-25.3% and 3.4%
same,inhibition,"[13]; cisplatin combo, at 5 µM",-14.6% and 1.51%
same,inhibition,"[13]; measured here: 5 uM single agent, at 5 µM",-8.36% and -4.68%
same,inhibition,[14]; at 0.5 µM,-4.7% (inactive) and -8.97% (inactive)
same,inhibition,[14]; [24],1.41% and -17.3%
same,inhibition,[14]; [27],10.9% and 4.47%
same,inhibition,"[14]; measured here: combination with cisplatin, at 5 µM",22.9% and 27.7%
same,inhibition,[15]; at 0.5 µM,63.9% (inactive) and 81.2% (active)
same,inhibition,"[15]; measured here: with BGB IC20, at 0.5 µM",57.1% and 81.5%
same,inhibition,"[15]; measured here: with BGB IC20, at 5 µM",98.1% and 98.9%
same,inhibition,"[15]; measured here: with cisplatin IC20, at 0.5 µM",63.4% and 77.7%
same,inhibition,"[15]; measured here: with cisplatin IC20, at 5 µM",99.6% and 99.8%
same,inhibition,"[15]; single agent, at 5 µM",99.4% and 99.7%
same,inhibition,[16]; at 0.5 µM,49.3% (inactive) and 53.1% (inactive)
same,inhibition,"[16]; measured here: BGB combination, at 0.5 µM",36% and 34.4%
same,inhibition,"[16]; measured here: BGB combination, at 5 µM",73.1% and 71.2%
same,inhibition,"[16]; measured here: cisplatin combination, at 0.5 µM",49.6% and 58.2%
same,inhibition,"[16]; measured here: cisplatin combination, at 5 µM",83.3% and 88.6%
same,inhibition,[17]; at 0.5 µM,-19.6% (inactive) and -7.59% (inactive)
same,inhibition,"[17]; cisplatin combination, at 0.5 µM",12.3% and 2.14%
same,inhibition,"[17]; cisplatin combination, at 5 µM",27.6% and 23.9%
same,inhibition,"[17]; measured here: BGB IC40 combination 0.05 uM, at 0.05 µM",-12.5% and 39.7%
same,inhibition,"[17]; single agent, at 5 µM",19.5% and 27.4%
same,inhibition,[18]; at 0.5 µM,-23.3% (inactive) and -2.62% (inactive)
same,inhibition,"[18]; cisplatin combo, at 5 µM",23% and 40.9%
same,inhibition,"[18]; measured here: BGB IC40 combination, at 0.05 µM",-29.1% and -17.5%
same,inhibition,[18]; [27],-8.55% and 20.3%
same,inhibition,"[18]; single agent, at 5 µM",28.8% and 46%
same,inhibition,[19]; at 0.5 µM,44.9% (inactive) and 71.7% (inactive)
same,inhibition,[19]; [25],41.5% and 64%
same,inhibition,[19]; [26],45.4% and 75.2%
same,inhibition,"[19]; single agent, at 0.05 µM",4.76% and 55.4%
same,inhibition,"[19]; single agent, at 5 µM",98% and 98.8%
